The values that follow come from PMC3218832.

What all share (assay): protein binding microarray; high values mean tight binding
What all share (conditions): dsDNA, one strand shown

Assay [1] deals with RELARELA (p65 homodimer) (Homo sapiens, UniProt Q04206 1-307).
For assay [2], the target named is p50p50 homodimer (Homo sapiens, UniProt P19838 7-356).
The target in assay [3] is T1, p52p52 homodimer (Homo sapiens, UniProt Q00653 4-332).
T1 sequence: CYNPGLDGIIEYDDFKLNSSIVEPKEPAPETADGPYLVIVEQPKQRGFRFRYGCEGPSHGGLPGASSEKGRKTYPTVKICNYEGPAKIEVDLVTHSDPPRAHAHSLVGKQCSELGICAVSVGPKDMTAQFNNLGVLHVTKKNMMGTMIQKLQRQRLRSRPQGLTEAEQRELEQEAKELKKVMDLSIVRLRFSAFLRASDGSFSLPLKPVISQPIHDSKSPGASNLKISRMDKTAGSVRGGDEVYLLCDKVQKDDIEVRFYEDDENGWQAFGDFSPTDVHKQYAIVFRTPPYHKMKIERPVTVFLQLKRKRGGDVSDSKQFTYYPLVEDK

For assay [4], the target named is RELA (p65) subunit of heterodimer;p50 subunit (Homo sapiens;Homo sapiens, UniProt Q04206;P19838 1-307;7-356).
Assay [5] addresses RELA (p65) subunit of heterodimer;p52 subunit (Homo sapiens;Homo sapiens, UniProt Q04206;Q00653 1-307;4-332).
In assay [6] the target is RELB subunit;p50 subunit (Homo sapiens;Homo sapiens, UniProt Q01201;P19838 120-401;7-356).
The target in assay [7] is T2, RELB subunit;p52 subunit (Homo sapiens;Homo sapiens, UniProt Q01201;Q00653 120-401;4-332).
T2 sequence 1: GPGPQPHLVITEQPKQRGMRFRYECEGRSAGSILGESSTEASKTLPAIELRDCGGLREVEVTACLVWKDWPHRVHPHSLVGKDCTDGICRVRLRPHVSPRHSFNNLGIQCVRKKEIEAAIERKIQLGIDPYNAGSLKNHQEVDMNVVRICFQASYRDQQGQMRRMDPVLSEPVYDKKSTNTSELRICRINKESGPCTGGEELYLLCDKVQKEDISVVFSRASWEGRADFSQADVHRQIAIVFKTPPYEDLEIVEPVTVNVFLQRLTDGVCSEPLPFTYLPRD
T2 sequence 2: T1 sequence

The target in assay [8] is C-Rel subunit;p50 subunit (Homo sapiens;Homo sapiens, UniProt Q04864;P19838 1-285;7-356).
Assay [9] concerns the target T3, C-Rel subunit;p52 subunit (Homo sapiens;Homo sapiens, UniProt Q04864;Q00653 1-285;4-332).
T3 sequence 1: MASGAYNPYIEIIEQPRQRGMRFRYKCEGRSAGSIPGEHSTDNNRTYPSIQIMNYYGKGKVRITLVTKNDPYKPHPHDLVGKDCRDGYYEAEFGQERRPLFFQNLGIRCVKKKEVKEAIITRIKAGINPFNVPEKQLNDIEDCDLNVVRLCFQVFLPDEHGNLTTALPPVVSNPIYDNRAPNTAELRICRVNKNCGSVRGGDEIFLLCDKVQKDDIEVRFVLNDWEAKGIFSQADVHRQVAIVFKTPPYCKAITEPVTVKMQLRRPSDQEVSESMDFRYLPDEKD
T3 sequence 2: T1 sequence

Sequence of RELARELA (p65 homodimer) (Q04206 1-307): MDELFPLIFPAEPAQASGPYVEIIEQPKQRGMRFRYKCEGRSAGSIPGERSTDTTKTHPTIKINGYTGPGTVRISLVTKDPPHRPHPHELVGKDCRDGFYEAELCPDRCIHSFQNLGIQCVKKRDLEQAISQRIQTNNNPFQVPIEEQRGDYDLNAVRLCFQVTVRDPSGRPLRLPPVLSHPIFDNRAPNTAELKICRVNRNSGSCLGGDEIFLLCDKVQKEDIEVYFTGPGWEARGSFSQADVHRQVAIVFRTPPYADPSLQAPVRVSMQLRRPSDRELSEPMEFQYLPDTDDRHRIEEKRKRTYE
Sequence of RELA (p65) subunit of heterodimer;p50 subunit (Q04206 1-307, chain 1 of 2): as the sequence (Q04206 1-307) above
Sequence of RELA (p65) subunit of heterodimer;p50 subunit (P19838 7-356, chain 2 of 2): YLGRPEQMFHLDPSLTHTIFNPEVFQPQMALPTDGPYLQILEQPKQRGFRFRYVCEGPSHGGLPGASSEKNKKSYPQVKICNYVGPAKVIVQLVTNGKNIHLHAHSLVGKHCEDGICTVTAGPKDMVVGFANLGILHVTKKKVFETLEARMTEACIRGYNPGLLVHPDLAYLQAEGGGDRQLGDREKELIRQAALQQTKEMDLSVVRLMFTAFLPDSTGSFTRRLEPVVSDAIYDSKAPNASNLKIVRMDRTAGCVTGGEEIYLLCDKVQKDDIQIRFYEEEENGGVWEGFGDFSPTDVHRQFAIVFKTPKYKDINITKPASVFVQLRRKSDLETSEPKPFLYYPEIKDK
Sequence of p50p50 homodimer (P19838 7-356): as the sequence (P19838 7-356, chain 2 of 2) above

Regarding CGATTAGTCCT, the binding signal was -0.163 z-score in assay [1]; -1.16 z-score in assay [2]; -0.532 z-score in [3]; -0.961 z-score in assay [4]; -0.861 z-score in [5]; -1.12 z-score in assay [6]. Moreover, the binding signal was -0.766 z-score in assay [7], -1.1 z-score in assay [8] and -0.684 z-score in assay [9].
Regarding CAAAAATCCCC, the binding signal in assay [1] came out at 2.62 z-score; in assay [2] it was 1.37 z-score; in assay [3] it was 2.67 z-score; in assay [4], 2.11 z-score; in assay [5], 2.3 z-score; in assay [6] it was 2.84 z-score. For the same sequence, the figures for the binding signal in assay [7], in assay [8] and in assay [9] were 2.28 z-score, 1.91 z-score and 2.55 z-score, respectively.
As for AAAGTTCTCCT, the binding signal in [1] is 0.015 z-score; in assay [2] it was -1.02 z-score; in assay [3] it was -0.659 z-score; in assay [4] it was -0.601 z-score; in assay [5], -0.834 z-score; in assay [6], -0.944 z-score. Besides, the binding signal in assay [7] was -0.822 z-score; in assay [8], -0.841 z-score; in [9] it was -0.771 z-score.
As to CGAGAATCCCT, the binding signal in [1] is -0.154 z-score; in assay [2], 0.393 z-score; in assay [3], 0.327 z-score; in [4] it was 0.25 z-score; in assay [5] it was 0.284 z-score; in assay [6], 0.305 z-score. Further, the binding signal in assay [7] was determined as 0.573 z-score; in assay [8], 0.277 z-score; in [9], 0.32 z-score.
For CAATGTTCCCT, the binding signal in [1] was 0.185 z-score; in assay [2], 0.396 z-score; in assay [3] it was 0.137 z-score; in assay [4], -0.019 z-score; in [5], -0.0733 z-score; in assay [6], 0.0726 z-score. Besides, the binding signal was 0.0791 z-score in assay [7], 0.0457 z-score in assay [8] and -0.175 z-score in assay [9].
AGATTGGTCCT: the binding signal in [1] is -0.38 z-score; in assay [2], -1.15 z-score; in [3], -0.549 z-score; in assay [4] it was -1.18 z-score; in assay [5], -0.788 z-score; in assay [6], -0.729 z-score. Moreover, the binding signal in assay [7] is -0.656 z-score; in assay [8] it was -1.35 z-score; in [9], -0.852 z-score.
On to GAATAGGTCCT, for which the binding signal in assay [1] is -0.471 z-score; in [2], -1.25 z-score; in assay [3] it was -0.387 z-score; in assay [4], -1.08 z-score; in [5], -0.8 z-score; in assay [6], -0.766 z-score. Besides, the binding signal in assay [7] is -0.501 z-score; in [8], -1.35 z-score; in assay [9], -0.527 z-score.
In the case of AGGGACGTCCT, the binding signal in assay [1] is 0.554 z-score; in assay [2], 0.528 z-score; in assay [3] it was 1.06 z-score; in assay [4], 0.549 z-score; in assay [5], 0.923 z-score; in assay [6], 0.448 z-score. The binding signal stood at 0.709 z-score in [7], 0.177 z-score in assay [8] and 0.67 z-score in [9].
Consider CGGTTTTTCCC, for which the binding signal came out at 3.71 z-score in assay [1]; 0.935 z-score in assay [2]; 2.66 z-score in [3]; 1.81 z-score in assay [4]; 1.88 z-score in assay [5]; 1.05 z-score in assay [6]. In addition, the binding signal in [7] came out at 1.78 z-score; in assay [8], 1.57 z-score; in [9], 2.3 z-score.
For the sequence GGGTGTGTCCC, the binding signal in assay [1] is 0.547 z-score; in [2], 0.331 z-score; in assay [3], 1.38 z-score; in [4], 0.647 z-score; in assay [5], 1.02 z-score; in assay [6] it was 0.42 z-score. In addition, the binding signal in assay [7] amounted to 0.593 z-score; in [8], 0.648 z-score; in assay [9], 0.813 z-score.
As to AGATTCGCCCC, the binding signal in assay [1] was 0.366 z-score; in assay [2], 0.156 z-score; in assay [3], 0.127 z-score; in assay [4], 0.288 z-score; in [5], 0.219 z-score; in [6], 0.292 z-score. Besides, the binding signal in assay [7] is 0.48 z-score; in [8], 0.611 z-score; in [9] it was -0.0556 z-score.
Regarding AAGGGGCTCCT, the binding signal in assay [1] was -0.668 z-score; in assay [2], 0.769 z-score; in assay [3], 0.959 z-score; in [4] it was 0.032 z-score; in assay [5], 0.753 z-score; in assay [6], 0.344 z-score. For the same sequence, the binding signal in assay [7] is 0.791 z-score; in assay [8] it was -0.103 z-score; in [9], 0.392 z-score.
As to AAGGTACTCCC, the binding signal is -0.19 z-score in assay [1]; 0.76 z-score in assay [2]; 0.735 z-score in assay [3]; 0.376 z-score in assay [4]; 0.386 z-score in [5]; 0.54 z-score in assay [6]. Also, the values for the binding signal in assay [7], in assay [8] and in [9] were 0.302 z-score, 0.206 z-score and 0.449 z-score, respectively.
AGAGAGGCCCC: the binding signal was -0.813 z-score in assay [1]; -0.259 z-score in assay [2]; -0.348 z-score in assay [3]; -0.461 z-score in assay [4]; -0.565 z-score in [5]; -0.342 z-score in assay [6]. Further, the binding signal in assay [7] was -0.35 z-score; in [8], -0.436 z-score; in [9], -0.513 z-score.
Regarding CAGGTCGCCCC, the binding signal in assay [1] is -0.367 z-score; in assay [2] it was -0.385 z-score; in [3] it was -0.232 z-score; in [4], -0.268 z-score; in assay [5] it was -0.328 z-score; in assay [6], -0.18 z-score. Besides, the results for the binding signal in assay [7], in [8] and in assay [9] were -0.126 z-score, 0.016 z-score and -0.13 z-score, respectively.
